Measured values as given in PubChem BioAssay (NCI).
Values joined by “and” are separate entries in the source; they are usually repeats but may differ in a detail not shown here. Equal entries are not always repeated. About 83,000 compounds went through this panel and 20% of them were active in at least one assay; those are over-represented in the sample as a whole.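 Cell lines were cultured in 96-well plates, exposed to a single compound concentration, and assessed for percent growth 48 hours later.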 Unmarked numbers belong to inactive results. Active and inactive are the calls of the source. How the source made its calls: active means growth percent below 10; inactive means the rest.

System: MDA-MB-468 breast
Test: NCI-60 one-dose screen, 48 h (100 = growth as untreated, 0 = no growth, -100 = all killed)
Conditions: 10 µM unless noted

| Compound | growth |
| --- | --- |
| CCNCCNc1c(C)c(-c2ccc(C(F)(F)F)cc2)c(C#N)c2nc3ccccc3n12 | 56.1% |
| O=C(NS(=O)(=O)c1ccc2ccccc2c1)n1cc(-c2ccncc2)c(-c2ccc(Cl)c(O)c2)n1 | 78.3% |
| COc1cc(Nc2cc(O)c3c(=O)cc(-c4ccccc4)oc3c2)cc(OC)c1 | 11.7% |
| Cc1ccc(Nc2nc(N)nc(Nc3ccc4ccccc4c3)n2)cc1 | 20.2% |
| O=C(CCc1nnc(SCc2ccccc2)s1)c1nc2ccccc2[nH]1 | 103% |
| O=[N+]([O-])c1cc(S(=O)(=O)Oc2ccccc2)ccc1Cl | -78.1% (active) |
| Cc1ccc(-n2cc(-c3ccccc3)c3c2N=NN2CCN=C32)cc1 | 103% |
| COc1cc2c(c(OC)c1OC)CCc1cnoc1-2 | 83.8% |
| O=C(CNc1ccc2c(c1)C(=O)c1ccccc1C2=O)Nc1ccc2c(c1)C(=O)c1ccccc1C2=O | -87.4% (active) |
| O=C(NS(=O)(=O)c1ccccc1)n1cc(-c2ccncc2)c(-c2cc(O)cc(Cl)c2)n1 | 98.4% |
| C/C(=C\c1ccc([N+](=O)[O-])cc1)C(=O)O | 116% |
| CC(=O)Nc1ccc(CC#N)cc1Br | 102% |
| COc1ccc(C2C(c3nn[nH]n3)=C(N)Oc3c2ccc2ccccc32)cc1 (centres undefined) | 43.8% |
| C#CC(F)(F)[C@]1(O)CCC2C3CCC4=CC(=O)CCC4=C3[C@@H](c3ccc(N(C)C)cc3)C[C@@]21C (some centres undefined) | 101% |
| COc1cc(C2=N/C(=C\c3cc4ccccc4nc3Oc3ccccc3)C(=O)N2C(=N)N)cc(OC)c1OC | 67.9% |
| CNc1ccc(Nc2ccc(S(=O)(=O)O)cc2)c2c1C(=O)c1ccccc1C2=O | 98.6% |
| CCOC(=O)[C@]1(Br)CC[C@@]1(Br)C(=O)OCC | 44.9% |
| CC(=O)C(/C=N/C(N)=O)=C(/C)O | 109% |
| Cn1cc(-c2csc(-c3cn(C)c4ncccc34)n2)c2cccnc21 | -10.8% (active) |
| CN(C)c1ccc(C(=S)c2ccc(N(C)C)cc2)cc1 | -12.3% (active) |

| Compound | growth |
| --- | --- |
| O=c1cc(-c2ccccc2)[nH]c2ncc(-c3ccc(F)cc3)n12 | 83% |
| NNC(=O)CCCCl | 96% |
| Cc1nc2ccccc2c(C(=O)O)c1O | 99.9% |
| Cn1cc(-c2nc(-c3c[nH]c4ncccc34)cs2)c2ccccc21 | -19% (active) |
| Cn1ccnc1C(=O)/C=C/c1ccc(CC(=O)Nc2ccc(S(F)(F)(F)(F)F)cc2)cc1 | -22.9% (active) |
| COc1cc(/C=C/c2cc(/C=C/c3ccc(O)c(OC)c3)[nH]c(=O)n2)ccc1O | 6.34% (active) |
| CCOc1ccc(N(C)c2ccc(/C=C/C3=[N+](C)c4ccccc4C3(C)C)cc2)cc1 | 6.26% (active) |
| Clc1ncnc2nc[nH]c12 | 108% |
| N#CC1=C(Nc2ccccc2Cl)SC(c2ccccc2O)NC1=O (centres undefined) | 122% |
| C=C1c2c(C)nn(-c3ccc(O)cc3)c2N(C)C23C[C@@H]1C1(C)c4c(C)nn(-c5ccc(O)cc5)c4N(C)C(C)(C[C@H]12)C3 (some centres undefined) | -5.71% (active) |
| CCCn1c2cc(OCc3cn(-c4ccc(Br)cc4)nn3)ccc2c2ccnc(C)c21 | 25.6% |
| COc1cc2c(c(OC)c1OC)CCC(c1cccc(NC(=O)c3cccc(Cl)c3)c1)O2 (centres undefined) | 60.2% |
| CCN(CC)CC(O)c1cc(-c2ccc(Cl)cc2)nc2c(C)c(Cl)ccc12 (centres undefined) | -88.6% (active) |
| Cc1ccc(N)c(S(=O)(=O)O)c1 | 82.6% |
| O=C(O)C1CSCN1 (centres undefined) | 114% and 95.5% |
| COc1ccccc1/C=N\Nc1ccc([N+](=O)[O-])cn1 | 109% |
| C[C@]12CCC(=O)C[C@H]1CC[C@@H]1[C@@H]2CC[C@@]2(C)[C@H]1CC[C@]2(O)C(=O)CO | 99.8% |
| CS(=O)(=O)c1nccc(-c2c(-c3ccc(F)c(OCc4ccc(F)cc4)c3)nc3sccn23)n1 | -37.2% (active) |
| CCCCCCCCCCCCS(=O)CC(C)O (centres undefined) | 106% |
